Screening results (PubChem BioAssay)
This is a sample that favours compounds with a hit; in the whole collection about 1.2% have one here.
NPR1 activator = GC-A (human) enzyme activation. P16066. 370,000 tested, 0.14% active. activation, % at 10 µM. AID 1671463. HEK293 GC-A cells, cGMP TR-FRET, EC30 ANP; 0% at EC30 ANP, 100% saturating ANP; in the data active means activation above about 40%
NPR2 activator = GC-B (human) receptor activation. P20594. HEK293-GC-B cells, CNP EC30, cGMP TR-FRET; 0% at EC30 CNP, 100% saturating CNP. 370,000 tested, 0.11% active. AID 1920062. activation, % at 10 µM;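 active means activation at 10 µM reaching about 35% in either raw or pattern-adjusted values, limit read from the data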
PLCg1 inh = PLC-gamma1 (human) inhibition, primary screen. P19174. purified PLC-gamma1, fluorogenic substrate, fluorescence. inhibition, % at 12.2 µM. 370,000 tested, 0.84% active; in the data active means inhibition above about 9.5%
PLC-beta3 inh = inhibitors of human phospholipase C beta3. Q01970. 370,000 tested, 0.18% active. inhibition, % at 12.2 µM. Purified PLC-beta3, fluorogenic substrate, fluorescence;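 further: 0% = median of compound wells on plate and 100% = full blocker control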
PLCg1 ctr = inhibits human PLC-gamma1 in PLC-beta3 counter-screen; shares compounds with PLCg1 inh; purified PLC-gamma1, fluorogenic substrate, fluorescence; inhibition, % at 12.3 µM; 3,300 tested, 3.1% active; AID 743258; in the data active means inhibition above about 9.5%
PLCb3 confirm = human PLC-beta3 inhibition, confirmation. shares compounds with PLCg1 inh. purified PLC-beta3, fluorogenic substrate fluorescence. inhibition, % at 12.3 µM. 3,300 tested, 1% active. AID 743261
Active calls of the source: *; i = inactive; . = no result shown. Unless noted, no stated cut-off is given here; in the data, active means inhibition above about 11%; inactive means the rest.

SMILES	NPR1 activator	NPR2 activator	PLCg1 inh	PLC-beta3 inh	PLCg1 ctr	PLCb3 confirm
COc1ccccc1NS(=O)(=O)c1cc(NC(=O)/C=C/c2cccs2)ccc1N1CCOCC1	-1	-5	-2	-4	.	.
COC(=O)CCCc1nc2ccccc2s1	-2	6	1	2	.	.
COc1ccc(C(=O)Oc2ccc(C(C)=O)cc2)c(OC)c1	5	-2	10*	1	-4	-3
CCOC(=O)NC(NC(=S)Nc1ccc(OC)cc1)C(Cl)(Cl)Cl (stereo not drawn)	5	4	0	-1	.	.
CCc1nnc(N/N=C/c2c(F)cccc2Cl)n1N	-1	-3	14*	3	-9	-4
COC(=O)[C@@]12CCCN1[C@H](c1ccc(-c3ccc(OC)cc3)c(OC)c1)[C@@H]1C(=O)N(C)C(=O)[C@@H]12	-3	-4	-404	i	.	.
Cc1ccc(S(=O)(=O)N2CCC(C(=O)N3Cc4ccccc4C3)CC2)cc1	-6	-7	10*	2	-5	-1
Cc1noc(C)c1S(=O)(=O)Nc1ccc2c(c1)C(=O)N([C@H](C)CO)C[C@H](C)[C@H](CN(C)C(=O)NC(C)C)OCCCC[C@@H](C)O2	5	3	11*	8	-1	0
COc1cc(-c2nnc(SCC3(c4ccccc4)OCCO3)o2)cc(OC)c1OC	2	8	12*	-1	-4	0
O=C(O)CCC(=O)CCC(=O)c1ccc(Cl)cc1	7	-7	11*	1	-5	-1
CN1CCN(NC(=O)c2ccc(Cl)s2)CC1	-1	-2	9.8*	-11	-2	3
CCC(Cc1ccccc1)NC(=O)C1CCN(S(=O)(=O)c2ccc3c(c2)CC(C)N3C(C)=O)CC1 (stereo not drawn)	-2	-1	12*	5	1	-2
CC(=O)c1ccc(NC(=S)NCc2cccnc2)cc1	-2	8	1	1	.	.
O=C(O)c1cn(C2CC2)c2cc(N3CCN(S(=O)(=O)c4ccc5c(c4)OCCO5)CC3)c(F)cc2c1=O	-3	-7	-7	-10	.	.
O=C1c2c(O)cccc2C(C2OC(CO)[C@@H](O)[C@H](O)[C@H]2O)c2cc(CO)cc(O)c21 (stereo partly drawn)	6	3	-5	-11	.	.
O=C(Nc1ccc(Cl)c(S(=O)(=O)N2CCOCC2)c1)c1cc2ccccc2oc1=O	1	5	0	2	.	.
Nn1c(SCc2c(Cl)cccc2Cl)nnc1-c1n[nH]c2c1CCC2	6	2	-1	-1	.	.
CCOC(=O)c1cc2c(nc1N)CC(C)(C)OC2	7	4	-95	-117	.	.
COc1ccc(N(CC(=O)Nc2ccccc2OC)S(=O)(=O)c2ccccc2)cc1Cl	-14	-14	1	-9	.	.
O=S1(=O)c2ccc(Br)cc2OC[C@@H](Cc2ccccc2)N1Cc1cn(Cc2ccccc2)nn1	0	7	3	-1	.	.
Cc1cc(C(=O)CSc2n[nH]c(-c3ccccc3F)n2)c(C)n1Cc1cccs1	1	4	10*	3	-9	-7
CN(C)C(=O)OCC1COc2ccccc2O1 (stereo not drawn)	6	-4	9.9*	-1	-5	-1
COC(=O)[C@]12C[C@H](CC(=O)NCCC(C)C)C(=O)N(Cc3ccc(Cl)cc3Cl)C1=C[C@H](C(C)C)O[C@@H]2C1CC1	-14	-10	3	5	.	.
COc1ccc(N(C)C(=O)CCS(=O)(=O)c2cccc3nonc23)cc1	-3	-7	8	11*	-4	0
